# Assay results taken from PubChem BioAssay (EPA / NIEHS).
# The source made the active and inactive calls. Rule for the calls: active = hit-call score of the fitted dose curve at least 0.9, where 1 is the maximum; inactive = score below 0.9.
# How the values were obtained:
# [1] = APR_HepG2_CellCycleArrest_24hr: Apredica 24-hour HepG2 Assay for Cell Cycle Arrest (AID 2282905); conditions: imaging, actives raise or lower the signal;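 note: cell cycle arrest scored as ratio of 2N to 4N nuclear DNA content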
# Outline: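 Cell cycle arrest is scored from nuclear DNA content measured by high-content imaging of Hoechst 33342-stained HepG2 cells following 24-hour treatment at ten concentrations up to 200 uM, with DMSO as baseline.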
# [2] = APR_HepG2_CellLoss_24hr: Apredica 24-hour HepG2 Assay for Cell Loss (AID 2282908); conditions: high-content imaging
# Outline: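 Cell number is quantified by fluorescence imaging of Hoechst 33342-stained nuclei following dosing at 0.39–200 uM in 0.5% DMSO. Curves are fitted in both directions from the DMSO baseline.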
# [3] = APR_HepG2_MicrotubuleCSK_24hr: Apredica 24-hour HepG2 Assay for Microtubule CSK Stabilty (AID 2282909); conditions: HepG2 microtubule cytoskeleton imaging, actives raise or lower the signal
# Outline: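 Steps: dose HepG2 for 24 h (0.39–200 uM, 0.5% DMSO); fix 30 min in 3.7% formaldehyde at room temperature; permeabilize; stain alpha-tubulin 60 min; image microtubule cytoskeleton at 20x. Signal change fitted in both directions relative to DMSO.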
# [4] = APR_HepG2_MitoMembPot_24hr: Apredica 24-hour HepG2 Assay for Mitochondrial Membrane Potential (AID 2282911); conditions: imaging, actives raise or lower the signal
# Outline: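 Human hepatoma HepG2 cultures received ten compound concentrations up to 200 uM for 24 hr. Membrane-potential dye signal, captured by automated fluorescence microscopy, was scored for gain or loss against DMSO controls.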
# [5] = APR_HepG2_MitoMass_24hr: Apredica 24-hour HepG2 Assay for Mitochondrial Mass (AID 2282912); conditions: high-content imaging, actives raise or lower the signal
# Outline: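 The liver line HepG2 was dosed in duplicate across a 0.39–200 uM series, with final DMSO held at 0.5% v/v, and harvested at 24 hr. High-content imaging measured mitochondrial dye staining.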
# [6] = APR_HepG2_p53Act_24hr: Apredica 24-hour HepG2 Assay for p53 Activation (AID 2282913); conditions: high-content imaging, actives raise or lower the signal;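 note: p53 protein immunofluorescence averaged per cell in HepG2 with Hoechst nuclei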
# Outline: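 Automated fluorescence imaging quantifies p53 immunostaining in HepG2 cells after a 24 hr exposure (0.39–200 uM, duplicate, 0.5% DMSO). Nuclei are located by Hoechst 33342 staining.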
# [7] = APR_HepG2_CellCycleArrest_72hr: Apredica 72-hour HepG2 Assay for Cell Cycle Arrest (AID 2282914); conditions: high-content imaging, actives raise or lower the signal
# Outline: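 Cell cycle arrest in HepG2 was scored from nuclear DNA content after 72 hr compound treatment (0.39–200 uM). Activity, either gain or loss, was fitted against the DMSO baseline.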
# [8] = APR_HepG2_CellLoss_72hr: Apredica 72-hour HepG2 Assay for Cell Loss (AID 2282915); conditions: high-content imaging
# Outline: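 HepG2 cells were exposed for 72 hr to compounds at 0.39–200 uM (ten concentrations, duplicate) in 0.5% v/v final DMSO. Nuclei were stained with Hoechst 33342 after 3.7% formaldehyde fixation, imaged at 20x, and counted; fits bidirectional versus DMSO.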
# [9] = APR_HepG2_P-H2AX_72hr: Apredica 72-hour HepG2 Assay for H2AX Phosphorylation (AID 2282916); conditions: imaging, actives raise or lower the signal;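 note: phospho-histone H2A.x immunostain intensity per cell marking DNA damage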
# Outline: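 Following 72 hr treatment with 0.39–200 uM compound, HepG2 cells were formaldehyde-fixed, permeabilized and stained for phospho-H2A.x; signal was measured by high-content imaging and fitted bidirectionally against DMSO controls.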
# [10] = APR_HepG2_MitoMembPot_72hr: Apredica 72-hour HepG2 Assay for Mitochondrial Membrane Potential (AID 2282917); conditions: imaging, actives raise or lower the signal
# Outline: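 HepG2 cells exposed 72 h to compounds at 0.39–200 uM (0.5% v/v DMSO, duplicates); MitoTracker Red CMXRos 250 nM loaded 30 min before 3.7% formaldehyde fixation, imaged by HCS fluorescence. Bidirectional fit versus DMSO.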
# [11] = APR_HepG2_MicrotubuleCSK_72hr: Apredica 72-hour HepG2 Assay for Microtubule CSK Stabilty (AID 2282919); conditions: HepG2 microtubule cytoskeleton, high-content imaging, actives raise or lower the signal
# Outline: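 HepG2 human liver cells were dosed for 72 h at ten concentrations from 0.39 to 200 uM in duplicate (0.5% v/v DMSO final). Fixed, permeabilized cells were immunostained for alpha-tubulin (Cy5) with a Hoechst counterstain and imaged at 20x.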
# [12] = APR_HepG2_P-H2AX_24hr: Apredica 24-hour HepG2 Assay for H2AX Phosphorylation (AID 2282920); conditions: high-content imaging, actives raise or lower the signal
# Outline: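 Signal comes from a FITC-labeled secondary detecting phospho-histone H2A.x in fixed HepG2 cells, quantified by automated imaging at 20x. Dosing ran 24 hr across 0.39–200 uM with 0.5% v/v DMSO.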
# [13] = APR_HepG2_StressKinase_72hr: Apredica 72-hour HepG2 Assay for Stress Kinase (AID 2282921); conditions: HepG2 stress kinase (phospho-c-Jun) imaging, actives raise or lower the signal
# Outline: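 Fluorescence intensity of Cy3-tagged anti-phospho-c-Jun antibody, quantified per cell from Hoechst-defined nuclei across six images per well, served as the read-out following 72 h exposure (0.39–200 uM, 0.5% v/v DMSO).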
# [14] = APR_HepG2_StressKinase_24hr: Apredica 24-hour HepG2 Assay for Stress Kinase (AID 2282922); conditions: HepG2 stress kinase (phospho-c-Jun) imaging, actives raise or lower the signal
# Outline: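 HepG2 cells exposed 24 hr to compound at 0.39–200 uM (10 concentrations, duplicate), 0.5% v/v DMSO final. Fixed in 3.7% formaldehyde, permeabilized with Triton X-100, immunolabeled for phospho-c-Jun with Hoechst 33342; HCS fluorescence imaging, bidirectional fit versus DMSO.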
# [15] = APR_HepG2_p53Act_72hr: Apredica 72-hour HepG2 Assay for p53 Activation (AID 2282923); conditions: high-content imaging, actives raise or lower the signal;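 note: average cellular p53 protein immunofluorescence intensity in HepG2 cells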
# Outline: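 HepG2 monolayers receive test compounds in duplicate at ten concentrations (0.39 through 200 uM) for 72 hr. They are then formaldehyde-fixed, antibody-labelled for p53, Hoechst-stained and imaged, with activity fitted bidirectionally versus DMSO.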
# [16] = APR_HepG2_MitoMass_72hr: Apredica 72-hour HepG2 Assay for Mitochondrial Mass (AID 2282924); conditions: high-content imaging, actives raise or lower the signal;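 note: MitoTracker Red CMXRos stain intensity per cell imaged as mitochondrial mass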
# Outline: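 HepG2 cells were exposed for 72 hr to compounds at 0.39–200 uM (ten concentrations, duplicate, 0.5% v/v DMSO final). Live cells were stained with 250 nM MitoTracker Red CMXRos for 30 min, then fixed in 3.7% formaldehyde and imaged by HCS fluorescence.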
# [17] = APR_HepG2_MitoticArrest_72hr: Apredica 72-hour HepG2 Assay for Mitotic Arrest (AID 2282918); conditions: high-content imaging, actives raise or lower the signal
# Outline: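 Mitotic arrest in HepG2 is scored from phospho-histone H3 staining after 72 hr dosing across 0.39–200 uM, with DMSO at 0.5% v/v. Nuclei are identified by Hoechst 33342 and fluorescence intensity is quantified per cell.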
# [18] = APR_HepG2_MitoticArrest_24hr: Apredica 24-hour HepG2 Assay for Mitotic Arrest (AID 2282910); conditions: high-content imaging, actives raise or lower the signal
# Outline: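 HepG2 human liver cells were exposed to compounds at 0.39–200 uM (10 concentrations, duplicate) in 0.5% v/v DMSO for 24 hr, then fixed and immunostained for phospho-histone H3 with Hoechst 33342. Mitotic arrest came from HCS fluorescent imaging, fitted bidirectionally against DMSO.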
smiles,measurement,setting,value
CCCOC(=O)c1ccc(C(=O)OCCC)nc1,outcome,[1],inactive
same,outcome,[2],inactive
same,outcome,[3],inactive
same,outcome,[4],inactive
same,outcome,[5],inactive
same,outcome,[6],inactive
same,outcome,[7],inactive
same,outcome,[8],inactive
same,outcome,[9],inactive
same,outcome,[10],inactive
same,outcome,[11],inactive
same,outcome,[12],inactive
same,outcome,[13],inactive
same,outcome,[14],inactive
same,outcome,[15],inactive
same,outcome,[16],inactive
CCOC(=O)c1ccc(O)cc1,outcome,[1],inactive
same,outcome,[2],inactive
same,outcome,[4],inactive
same,outcome,[5],inactive
same,outcome,[6],inactive
same,outcome,[7],inactive
same,outcome,[8],inactive
same,outcome,[9],inactive
same,outcome,[10],inactive
same,outcome,[17],inactive
same,outcome,[11],inactive
same,outcome,[12],inactive
same,outcome,[13],inactive
same,outcome,[14],inactive
same,outcome,[15],inactive
same,outcome,[16],inactive
CCCCOC(=O)[C@@H](C)Oc1ccc(Oc2ccc(C(F)(F)F)cn2)cc1,outcome,[1],inactive
same,outcome,[2],inactive
same,outcome,[3],inactive
same,outcome,[4],inactive
same,outcome,[5],inactive
same,outcome,[6],inactive
same,outcome,[7],inactive
same,outcome,[8],inactive
same,outcome,[9],inactive
same,outcome,[10],inactive
same,outcome,[11],inactive
same,outcome,[12],inactive
same,outcome,[13],inactive
same,outcome,[14],inactive
same,outcome,[15],inactive
same,outcome,[16],inactive
O=C(O)C1(C(=O)Nc2ccc(Cl)cc2Cl)CC1,outcome,[1],inactive
same,outcome,[2],inactive
same,outcome,[4],inactive
same,outcome,[5],inactive
same,outcome,[6],inactive
same,outcome,[7],inactive
same,outcome,[9],inactive
same,outcome,[10],inactive
same,outcome,[11],inactive
same,outcome,[12],inactive
same,outcome,[13],inactive
same,outcome,[14],inactive
same,outcome,[15],inactive
same,outcome,[16],inactive
COC(=O)c1ccc(I)cc1S(=O)(=O)NC(=O)Nc1nc(C)nc(OC)n1,outcome,[1],inactive
same,outcome,[2],inactive
same,outcome,[3],inactive
same,outcome,[4],inactive
same,outcome,[5],inactive
same,outcome,[6],inactive
same,outcome,[7],inactive
same,outcome,[8],inactive
same,outcome,[9],inactive
same,outcome,[10],inactive
same,outcome,[11],inactive
same,outcome,[12],inactive
same,outcome,[13],inactive
same,outcome,[14],inactive
same,outcome,[15],inactive
same,outcome,[16],inactive
CCOC(=O)[C@H](C)Oc1ccc(Oc2nc3ccc(Cl)cc3o2)cc1,outcome,[1],inactive
same,outcome,[2],inactive
same,outcome,[3],inactive
same,outcome,[18],inactive
same,AC50,[4],96.7 µM (active)
same,outcome,[5],inactive
same,outcome,[6],inactive
same,outcome,[7],inactive
same,outcome,[9],inactive
same,outcome,[10],inactive
same,outcome,[11],inactive
same,outcome,[12],inactive
same,outcome,[13],inactive
same,outcome,[14],inactive
same,outcome,[15],inactive
same,outcome,[16],inactive
CCCCC(CC)CN1C(=O)C2C3C=CC(C3)C2C1=O (stereo unspecified),outcome,[1],inactive
same,outcome,[2],inactive
same,AC50,[3],72.3 µM (active)
same,outcome,[18],inactive
same,outcome,[4],inactive
same,outcome,[5],inactive
same,outcome,[6],inactive
same,outcome,[7],inactive
same,outcome,[9],inactive
same,outcome,[10],inactive
same,outcome,[17],inactive
same,AC50,[11],85.7 µM (active)
same,outcome,[12],inactive
same,outcome,[13],inactive
same,outcome,[14],inactive
same,outcome,[15],inactive
same,outcome,[16],inactive
